Results from the supplement of paper PMC13380429.

System: Vero E6 infected with SARS-CoV-2
Assay: inhibition of SARS-CoV-2 cytopathic effect; higher = more antiviral protection, active = above 15
Details: 48 h

Measured: inhibition of SARS-CoV-2 cytopathic effect

Cc1cncc(CN2CCC(=C3c4ccc(Cl)cc4CCc4cccnc43)CC2)c1 [rupatadine]
inactive: 1 nM -0.79% | 8.33 nM -0.26% | 100 nM 2.27% | 833.33 nM 2.5% | 10000 nM -9.2%

OCCC#Cc1nc(-c2ccc(F)cc2)c(-c2ccncc2)n1CCCc1ccccc1
inactive: 1 nM 2.21% | 8.33 nM -1.75% | 100 nM -1.41% | 833.33 nM 0.51% | 10000 nM 2.27%

O=C(Nc1ccc(OC(F)(F)F)cc1)c1sccc1NCc1ccnc2ccccc12
inactive: 1 nM -2.32% | 8.33 nM 3.56% | 100 nM 4.81% | 833.33 nM 4.77% | 10000 nM 5.44%

CCOc1cn(-c2ccc(F)cc2C)nc1C(=O)Nc1ccc(Oc2ccnc3cc(OC)c(OC)cc23)c(F)c1
inactive: 1 nM -0.58% | 8.33 nM -1.4% | 100 nM -1.89% | 833.33 nM 0.24% | 10000 nM -1.4%

CCOc1cccc(NC(=O)c2ccc(N3CCCC3)c(C(F)(F)F)c2)c1
inactive: 1 nM 0.59% | 8.33 nM -0.15% | 100 nM -0.42% | 833.33 nM -1.65% | 10000 nM -2.63%

O=[N+]([O-])c1cc(Cl)ccc1S(=O)(=O)N1CCN(Cc2ccccc2)CC1
inactive: 1 nM 2.15% | 8.33 nM 2.13% | 100 nM -0.96% | 833.33 nM 3.68% | 10000 nM -1.65%

CNC(=O)c1cc2c(cn1)[nH]c1ccccc12
inactive: 1 nM 1.51% | 8.33 nM -0.17% | 100 nM 1.17% | 833.33 nM -0.08% | 10000 nM 1.58%

O=C(NCCO)c1cc(C(=O)NCCO)cc(C(=O)NCCO)c1
inactive: 1 nM -0.77% | 8.33 nM -1.01% | 100 nM -1.2% | 833.33 nM -1.25% | 10000 nM 0.61%

CO[C@@]1(NC(=O)CSCC#N)C(=O)N2C(C(=O)O)=C(CSc3nnnn3C)CS[C@@H]21 [cefmetazole]
inactive: 1 nM 1.84% | 8.33 nM 1.39% | 100 nM 1.15% | 833.33 nM 2.93% | 10000 nM 2.49%

CC(C)(O)c1coc(S(=O)(=O)NC(=O)Nc2c3c(cc4c2CCC4)CCC3)c1
inactive: 1 nM -0.7% | 8.33 nM -2.3% | 100 nM -3.97% | 833.33 nM 0.34% | 10000 nM -0.6%

CCCCn1ccc(N2CCC(c3ccccc3)CC2)c(Cl)c1=O
inactive: 1 nM 1.82% | 8.33 nM 3.38% | 100 nM 1.99% | 833.33 nM 1.64% | 10000 nM -5.17%

Fc1ccc(CNc2ncnc3ccc(F)cc23)cc1 [spautin-1]
inactive: 1 nM -1.85% | 8.33 nM -0.71% | 100 nM -0.05% | 833.33 nM -0.85% | 10000 nM -1.95%

Cc1ccc2c(Cl)cc(Cl)c(O)c2n1 [chlorquinaldol]
inactive: 1 nM -1.39% | 8.33 nM -0.32% | 100 nM -1.09% | 833.33 nM -1.86% | 10000 nM 0.43%

OCCOCCN1CCN(C(c2ccccc2)c2ccc(Cl)cc2)CC1 (stereo not given) [hydroxyzine]
inactive: 1 nM 1.41% | 8.33 nM 0.93% | 100 nM 1.56% | 833.33 nM -1.88% | 10000 nM -4.3%

CC[C@@H](Nc1c(Nc2cccc(C(=O)N(C)C)c2O)c(=O)c1=O)c1ccc(C)o1 [navarixin]
inactive: 1 nM -0.8% | 8.33 nM 1.26% | 100 nM 0.77% | 833.33 nM 1.8% | 10000 nM -2.11%

O=C1C2CC=CCC2C(=O)N1SC(Cl)(Cl)Cl (stereo not given) [captan]
inactive: 1 nM 1.85% | 8.33 nM 4.35% | 100 nM 4.16% | 833.33 nM 4.29% | 10000 nM 7.49%

CN1CCN(c2ccc(Nc3ncc4cc(C#N)c(=O)n(C5CCCC5)c4n3)cc2)CC1
inactive: 1 nM 1.39% | 8.33 nM 1.36% | 100 nM -0.35% | 833.33 nM -6.03% | 10000 nM -6.23%

O=C1OCCN1/N=C/c1ccc([N+](=O)[O-])o1 [furazolidone]
inactive: 1 nM 2.49% | 8.33 nM 3.22% | 100 nM 2.2% | 833.33 nM 1.08% | 10000 nM 0.23%

CC(=O)CC(=O)O [lithium-acetoacetate]
inactive: 1 nM -0.56% | 8.33 nM -0.05% | 100 nM 1.48% | 833.33 nM 1.82% | 10000 nM 0.27%
